This is an account of results in PubChem BioAssay AID1852 (Sanford-Burnham Center for Chemical Genomics, 2009).

Screen size: about 2,500 compounds; about 1,100 (44%) were called active.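 Rule for the calls: active = inhibition above 50% at 4 µM in the single-point screen; inactive = inhibition of 50% or less.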 So high a share suggests a set chosen from earlier hits. The list shows a part of the results.

Broadly, the inhibition is the change of the read-out against control, counted positive when it falls.

The assay can be described thus: TNF-a-driven NF-kB reporter inhibitors, primary screen, selectivity assay for NOD1/NOD2 signaling inhibitor project, cell-based, HEK293T NF-kB-Luc, luminescence (AID 1852). The note with it: TNF-a induced, 14 h, at 4 µM, active compounds read high.
Take `COc1ccc(-c2nc(NC(C)=O)sc2-c2ccccc2)cc1`: the inhibition was 58.1% (active). The same measure for `CCOc1ccccc1N1CCN(C(=O)c2cc(-c3cc(OC)ccc3OC)nc3ccccc23)CC1`: 1.3% (inactive); for `O=C(CCl)Nc1c(C(=O)Nc2ccc3c(c2)OCCO3)oc2ccccc12`: -69.2% (inactive); for `O=C(Nc1ccccn1)c1ccc(-c2ccccc2)cc1`: -197% (inactive). On to `O=C(O)c1cccc(-c2ccc(/C=N/n3cnc4sc5c(c4c3=O)CCCC5)o2)c1`, for which the inhibition was -30.8% (inactive). Consider `Cc1ccc(Sc2ccc(/C=C3/C(=O)NN(c4ccccc4)C3=O)o2)cc1`, for which the inhibition is -8.6% (inactive).

In the case of `Oc1ccc(/C=N/Nc2nc(-c3ccccc3F)nc3ccccc23)c(O)c1`, the inhibition is 68.2% (active). Next, `CC1Sc2ccc(S(=O)(=O)N3CCC(C(=O)Nc4ccc(Cl)cc4)CC3)cc2NC1=O` (stereo unspecified): 44% (inactive); `COc1ccc(NS(=O)(=O)c2cccc(NC(=O)c3ccc(S(=O)(=O)N4CCCCCC4)cc3)c2)cc1`: 90.7% (active). For `Cc1nn(-c2ccccc2)c(Cl)c1CN(C(=O)CCl)c1cccc2ccccc12`, the inhibition was 14.9% (inactive). Next, `O=C(NCc1ccccc1)c1ccc(C2SCC(=O)N2Cc2ccccc2)cc1` (stereo unspecified): 33.1% (inactive); `Nc1nc(CSc2nc3ccccc3s2)nc(Nc2ccccc2)n1`: -3% (inactive). As to `COc1cc(/C=C2/SC(=Nc3ccc(O)cc3)NC2=O)ccc1O`, the inhibition was 89.8% (active). Next, `CC(Sc1nnc2c(n1)[nH]c1ccccc12)C(=O)N(C)C1CCCCC1` (stereo unspecified): 32.3% (inactive); `Nc1ncnc(Nc2ccccn2)c1[N+](=O)[O-]`: 22.8% (inactive); `O=C(Nc1ccc(N2CCN(C(=O)c3ccccc3)CC2)cc1)c1ccc([N+](=O)[O-])o1`: 25.2% (inactive). For the compound `Oc1nc(Nc2ccc(Cl)cc2Cl)sc1/C=C1\C=Nc2ccccc21`, the inhibition is 5.6% (inactive). The same measure for `Cc1ccc(CS(=O)(=O)c2ccc(C(=O)N3CCN(c4ccccn4)CC3)cc2[N+](=O)[O-])cc1`: 53% (active). Take `COc1ccc(-n2nc3c(c2NC(=O)CCl)CSC3)cc1`: the inhibition is -4.5% (inactive). Take `Cc1nc2ccccc2c(C)c1C(=O)c1ccc(F)cc1`: the inhibition was 66% (active). As for `Cc1cc(C(=O)CSc2nnc(-c3ccco3)o2)c(C)n1-c1ccc2c(c1)OCCO2`, the inhibition was 10.1% (inactive). The same measure for `CCOC(=O)c1oc2ccc(S(=O)(=O)n3nc(-c4ccc(OC)cc4)cc3N)cc2c1C`: 60.2% (active). With `Cc1ccc(S(=O)(=O)NCc2ccc(C(=O)N3CCN(c4ccc([N+](=O)[O-])cc4)CC3)cc2)cc1`, the inhibition is 43.8% (inactive).

Regarding `CCOc1ccccc1-n1c(SCC(=O)Nc2ccccc2C(=O)O)nc2ccccc2c1=O`, the inhibition is -2.7% (inactive).

With `Cc1nc(C2CCC3C4CCC5=CC(=O)CC[C@]5(C)C4CC[C@]23C)cs1` (stereo partly specified), the inhibition was 34.9% (inactive). As for `CCCCCn1c(SCCc2ccccc2)nc2c1c(=O)[nH]c(=O)n2C`, the inhibition is 31.3% (inactive). Consider `COc1ccc(N=C2NC(=O)/C(=C/c3ccc(O)c(OC)c3)S2)cc1`, for which the inhibition was 70.8% (active). Turning to `CC(Nc1ncnc2sccc12)c1ccccc1` (stereo unspecified), the inhibition is 35.1% (inactive).

For the compound `COc1cccc(-c2nc(CS(=O)(=O)CC(=O)NCCc3ccccc3)c(C)o2)c1`, the inhibition was 11.1% (inactive). As for `CC(=O)NC(c1cccc([N+](=O)[O-])c1)c1ccc2cccnc2c1O` (stereo unspecified), the inhibition was 70.9% (active).

Consider `CC(=O)c1c(C)[nH]c(C(=O)COC(=O)c2cccc(S(=O)(=O)N(C)c3ccccc3)c2)c1C`, for which the inhibition is 84.9% (active).

`CCC(=O)Nc1nc2ccccc2n1Cc1ccccc1Cl`: the inhibition is 75.1% (active). The same measure for `Cc1ccc(Sc2c(C=O)c3ccccc3n2C)cc1`: 86.4% (active). Next, `Cc1cc(/C=N/Nc2ncnc(N)c2[N+](=O)[O-])c(C)n1-c1ccccc1`: 3.7% (inactive); `Clc1ccccc1/C=C/c1nc(-c2ccccn2)no1`: -22.3% (inactive). The same measure for `COC(=O)CCS(=O)(=O)c1nc(-c2ccccc2)cc(C(F)(F)F)n1`: 55.5% (active); for `CCN1/C(=C\c2ccc3cc(C)ccc3[n+]2CC)Sc2cc(C)c(C)cc21`: 65.4% (active); for `CCOc1ccc(Nc2nc(N)nc(CCl)n2)cc1`: 65.6% (active).

Regarding `CCOC(=O)C1=C(Cc2ccc(Cl)cc2)C(=O)c2ccccc2C1=O`, the inhibition is 7.7% (inactive). Next, `CCOc1ccc(NC(=O)c2ccccc2NS(=O)(=O)c2ccc(F)cc2)c([N+](=O)[O-])c1`: 11.5% (inactive). `O=C(N/N=C/c1ccc([N+](=O)[O-])o1)c1ccc2c(c1)OCO2`: the inhibition is 71.8% (active).

Take `COc1ccc(/C=N/NS(=O)(=O)c2ccc(F)cc2)cc1COc1cc(F)ccc1[N+](=O)[O-]`: the inhibition was 12.7% (inactive). As to `O=C(Nc1ccc(Oc2ccccc2)cc1)C1CCN(c2c3c(nc4ncnn24)CCC3)CC1`, the inhibition is 62% (active). With `Cc1nn(-c2cccc(Cl)c2)c2nc(C(F)(F)F)[nH]c(=O)c12`, the inhibition was 58.8% (active). Consider `COc1ccc2[nH]c(C(=O)N/N=C/c3ccc(O)cc3O)cc2c1`, for which the inhibition was 48.1% (inactive). In the case of `COc1cccc(/C=N/NC(=O)c2cc3c(OC)ccc(OC)c3[nH]2)c1O`, the inhibition was 48.6% (inactive).

Consider `Fc1ccc(Sc2nc(-c3ccccc3)nnc2C(F)(F)F)cc1`, for which the inhibition was 40.3% (inactive). Next, `Fc1ccccc1/C=N/Nc1nc(-c2ccccn2)nc2ccccc12`: 98.7% (active). `Cc1cc(C)nc(Sc2ccc([N+](=O)[O-])cc2[N+](=O)[O-])n1`: the inhibition was -34.5% (inactive).

Consider `CC(C)c1ccc(/C=C(\c2nc3ccccc3[nH]2)S(=O)(=O)c2ccccc2)cc1`, for which the inhibition is 107% (active). On to `Cc1cc(N2CCOCC2)c2c(N)c(Br)cc(C)c2n1`, for which the inhibition was 80.6% (active). The same measure for `COc1cc(CNc2ccc3[nH]c(=O)[nH]c3c2)ccc1OCc1ccc(F)cc1Cl`: 28.6% (inactive). With `CCCOC(=O)c1ccc(Oc2cn[nH]c2-c2ccc(O)cc2O)cc1`, the inhibition was 17.1% (inactive).

For `CC(=O)c1c(C)n(-c2ccc(Cl)cc2)c2ccc(O)cc12`, the inhibition was 12.3% (inactive). Consider `Cc1c(/C=N/NC(=O)c2ccccc2O)c2ccccn2c1C(=O)c1ccc(F)cc1`, for which the inhibition was 21.3% (inactive). For `Cc1ccc(N(Cc2cc(=O)[nH]c3ccccc23)C(=O)CCl)c(C)c1`, the inhibition was 100% (active). `CC(=O)Nc1ccccc1OCC(=O)c1cc(C)n(Cc2cccs2)c1C`: the inhibition was 28.3% (inactive). On to `CCOc1ccc(C(=O)C(CCC(CN(C)C)C(=O)c2ccc(OCC)cc2)CN(C)C)cc1` (stereo unspecified), for which the inhibition is 12.6% (inactive). Next, `Cc1ccc(N=Nc2ccc(O)c3ncccc23)cc1`: 96.9% (active); `Nc1ccc2c(c1)C(=O)C(=O)c1ccccc1-2`: 97.6% (active). Next, `CN(C)/C=C/C(=O)c1ccc2noc(-c3ccccc3)c2c1`: 30.4% (inactive); `COCCn1c(SCC(=O)N2CCc3ccccc3C2)nc2cc(Cl)ccc2c1=O`: 13.3% (inactive); `O=[N+]([O-])c1ccc(O)c(/C=N\N=C2c3ccccc3-c3ccccc32)c1`: 77% (active). For `O=c1cc(C(F)(F)F)[nH]c2ccc(C(F)(F)F)cc12`, the inhibition is 73.1% (active). For the compound `COc1cccc(NC(=O)Nc2nc(-c3ccc(OC)c(OC)c3)cs2)c1`, the inhibition is 100% (active). The same measure for `COc1ccc(/C=C/C(O)=C2/C(=O)N(C)C3(C)CC2c2ccccc2O3)cc1` (stereo unspecified): -8.9% (inactive). Next, `Cc1ccc(NC(=O)c2ccccc2NS(=O)(=O)c2ccc(Cl)s2)cc1S(=O)(=O)N1CCOCC1`: 84.3% (active); `CCC(C)Cn1c(C(C)C)nc2ccccc21` (stereo unspecified): -3% (inactive); `CCOC(=O)c1sc(NC(=O)CSc2n[nH]c(-c3ccncc3)n2)c(C#N)c1C`: 26.6% (inactive).

On to `O=C(Nc1nnc(-c2ccccc2)o1)c1ccc(Cl)cc1`, for which the inhibition was 104% (active). Next, `COc1ccc(-c2cc(C)no2)cc1S(=O)(=O)N1CCN(c2ccc([N+](=O)[O-])cc2)CC1`: 44.5% (inactive). As to `CCN1/C(=C/C(C)=C/c2sc3ccccc3[n+]2CC)Sc2ccccc21`, the inhibition is 71.8% (active). Next, `CC(NC(=O)OC(C)(C)C)C(=O)Oc1cc2oc(=O)cc(-c3ccccc3)c2cc1Cl` (stereo unspecified): 84.3% (active). Regarding `COc1ccc(NC(=O)c2cccc(S(=O)(=O)Nc3ccc(Br)cc3)c2)cn1`, the inhibition is 23.8% (inactive). Next, `Cc1cc(C(=O)Nc2nc(-c3ccccn3)cs2)ccc1[N+](=O)[O-]`: -1% (inactive). As for `CS(=O)(=O)c1ccc2nc(NC(=O)c3cccc(NS(=O)(=O)c4ccc(F)c(F)c4)c3)sc2c1`, the inhibition was -0.8% (inactive).

In the case of `Nc1[nH]n2c(=O)cc(-c3ccccc3)nc2c1N=Nc1ccc2c(c1)OCO2`, the inhibition was 50.6% (active). Next, `O=C(c1cnc(N2CCN(c3ccccn3)CC2)c2ccccc12)N1CCN(c2cccc(Cl)c2)CC1`: 53.2% (active); `C=CCn1c(O)c(N=NC(=S)Nc2cccc(OC)c2)c2ccccc21`: 12% (inactive).

As to `CCOC(=O)CC1CCCCN1C(=O)c1cc(COc2cccc3cnccc23)on1` (stereo unspecified), the inhibition was 60.8% (active). On to `CCCn1c(C)cc(C(=O)COc2ccc(C)nc2[N+](=O)[O-])c1C`, for which the inhibition is -16.5% (inactive).

Turning to `O=C(c1ccccc1)N1CCSc2sccc2C1=O`, the inhibition was 52.7% (active). The same measure for `Cc1ccc(NC(=O)O/N=C/c2c(C)nn(C(C)(C)C)c2C)cc1Cl`: 90.2% (active); for `Cc1cc(C(=O)CCl)c(C)n1CCc1ccc(F)cc1`: 55.6% (active); for `CCCCN1/C(=C/c2ccc3ccccc3[n+]2CC)Sc2ccccc21`: 45.1% (inactive). As for `Oc1cccc2ccc(/C=C/c3ccccc3Br)nc12`, the inhibition is 51.4% (active). `Cn1nnnc1Sc1ncnc2scc(-c3ccccc3)c12`: the inhibition is 22.8% (inactive). On to `O=C(Nc1ccc(S(=O)(=O)N2CCOCC2)cc1)c1ccc(CN2CCc3ccccc3C2)cc1`, for which the inhibition was 65.5% (active).

For `COC(=O)c1ccccc1NC1=C/C(=N\S(=O)(=O)c2cccs2)c2ccccc2C1=O`, the inhibition was 99.7% (active). The same measure for `CCOc1cc(/C=C(/C#N)c2ccc(Cl)cc2)cc(Cl)c1OCC(=O)O`: 90.7% (active).

With `COc1ccc(N(C(=O)CCl)C(C(=O)NC2CCCCC2)c2cccnc2)cc1` (stereo unspecified), the inhibition was 87.1% (active).
